Data on 16 molecules can be found in the supplement of paper PMC6658780.

This assay deals with Escherichia coli ATCC BAA-2469. Kind of assay: percent growth inhibition of drug + antibiotic vs DMSO control; higher = more growth inhibition. The method, then:
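Prestwick drugs tested at 20 uM and 7 uM with an antibiotic at 0.125x MIC (16 mg/L when MIC >128 mg/L) against E. coli ATCC BAA-2469 (NDM-1) in CAMHB, 384-well plates, duplicate runs. Percent growth inhibition was computed from OD600 (24 h minus 0 h) relative to DMSO wells. Drug + DMSO-only wells are also given. […]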

[1] abbreviates: antibiotic (0.125x MIC): ciprofloxacin, 7 µM.
Setting [2] is: antibiotic (0.125x MIC): ciprofloxacin, 20 µM.
The mark [3] stands for this setting: antibiotic (0.125x MIC): gentamicin, 7 µM.
The mark [4] stands for this setting: antibiotic (0.125x MIC): gentamicin, 20 µM.
Setting [5] is: antibiotic (0.125x MIC): meropenem, 7 µM.
Setting [6] is: antibiotic (0.125x MIC): meropenem, 20 µM.

SMILES strings stand for the structures. Structures can show the parent of a compound that is named as a salt. ± gives the standard deviation of the averaged measurements.

On to `Nc1nc(F)nc2c1ncn2[C@@H]1O[C@H](CO)[C@@H](O)[C@@H]1O` [Fludarabine], for which the percent growth inhibition is 36.5 ± 11% under setting [1]; 58.8 ± 3.8% under setting [2]; 31.6 ± 1.3% under setting [3]; 65.8 ± 12% under setting [4]; 28.2 ± 5.7% under setting [5]; 64.4 ± 8% under setting [6].
As to `O=C1NCCN1c1ncc([N+](=O)[O-])s1` [Niridazole], the percent growth inhibition runs as follows: under setting [1], 45 ± 5.1%; under setting [2], 86.8 ± 14%; under setting [3], 30.939 ± 0.024%; under setting [4], 99.9 ± 3.3%; under setting [5], 42.4 ± 9.2%; under setting [6], 85.3 ± 15%.
On to `Nc1ccn([C@@H]2O[C@H](CO)[C@@H](O)C2(F)F)c(=O)n1` [Gemcitabine], for which the percent growth inhibition under setting [1] was 23.1 ± 11%.
As for `O=C(N[C@H](CO)[C@H](O)c1ccc([N+](=O)[O-])cc1)C(Cl)Cl` [Chloramphenicol], the percent growth inhibition was 18.4 ± 4.5% under setting [1]; 92.4 ± 9.2% under setting [2]; 38.6 ± 9.3% under setting [3]; 102 ± 3.6% under setting [4]; 40.2 ± 7% under setting [5]; 89.3 ± 10% under setting [6].
For `CO[C@H]1/C=C/O[C@@]2(C)Oc3c(C)c(O)c4c(O)c(c5c(nc6cc(C)ccn65)c4c3C2=O)NC(=O)/C(C)=C\C=C\[C@H](C)[C@H](O)[C@@H](C)[C@@H](O)[C@@H](C)[C@H](OC(C)=O)[C@@H]1C` [Rifaximin], the percent growth inhibition is, setting by setting: under setting [2], 99.44 ± 0.47%; under setting [3], 68.8 ± 13%; under setting [5], 94.7 ± 4.2%; under setting [6], 99 ± 1.7%.
As to `NC(=O)N/N=C/c1ccc([N+](=O)[O-])o1` [Nitrofural], the percent growth inhibition under setting [3] is 8.48 ± 6.7% and the percent growth inhibition under setting [5] worked out at 4.64 ± 4%.
With `CCN(CC)CCNC(=O)c1cc(Br)c(N)cc1OC` [Bromopride], the percent growth inhibition under setting [3] turned out to be 1.42 ± 2.4%.
As to `N[C@@H]1CCCCN(c2c(F)cc3c(=O)c(C(=O)O)cn(C4CC4)c3c2Cl)C1` [Besifloxacin hydrochloride], the percent growth inhibition under setting [3] turned out to be 6.28 ± 5.6% and the percent growth inhibition under setting [5] was 2.23 ± 6.8%.
`CC(=O)c1ccc2c(c1)N(CCCN1CCC(CCO)CC1)c1ccccc1S2` [Piperacetazine]: the percent growth inhibition under setting [3] came to 2.86 ± 2.4%.
On the same count and under the same terms, with `OCCN1CCN(CCCN2c3ccccc3Sc3ccc(C(F)(F)F)cc32)CC1` [Fluphenazine dihydrochloride] the figure was 1.67 ± 0.74%; with `CCOC(=O)c1ccc(OC(=O)CCCCCNC(=N)N)cc1` [Gabexate mesilate], 4.82 ± 3.7%.
For the molecule `CO[C@H]1/C=C/O[C@@]2(C)Oc3c(C)c(O)c4c(c3C2=O)C2=NC3(CCN(CC(C)C)CC3)NC2=C(NC(=O)/C(C)=C\C=C\[C@H](C)[C@H](O)[C@@H](C)[C@@H](O)[C@@H](C)[C@H](OC(C)=O)[C@@H]1C)C4=O` [Rifabutin], the percent growth inhibition reads like this: under setting [3], 86.11 ± 0.8%; under setting [4], 114 ± 20%; under setting [5], 97.8 ± 1.9%; under setting [6], 111 ± 12%.
Take `Clc1cccc(Cl)c1NC1=NCCN1` [Clonidine hydrochloride]: the percent growth inhibition under setting [4] was -0.49 ± 2.6%.
Still for that read-out and setting: with `Cc1cccc(C)c1NC(=O)C1CCCCN1C` (stereo unspecified) [Mepivacaine hydrochloride] the figure was 1.04 ± 3.1%.
As to `CCC[C@@H]1C[C@@H](C(=O)N[C@@H]([C@H]2O[C@H](SC)[C@H](O)[C@@H](O)[C@H]2O)[C@H](C)Cl)N(C)C1` [Clindamycin hydrochloride], the percent growth inhibition was 13.3 ± 0.73% under setting [5] and 42.6 ± 12% under setting [6].
The corresponding values for `CS(=O)(=O)c1ccc([C@@H](O)[C@@H](CO)NC(=O)C(Cl)Cl)cc1` [Thiamphenicol] are 7.39 ± 2.1% and 30.4 ± 14%.
